Source: publication PMC7862700, “An all-to-all approach to the identification of sequence-specific readers for epigenetic DNA modifications on cytosine”

Legend:
Assay in all cases: DAPPL (digital affinity profiling via proximity ligation, sequencing); 10 mM Tris-HCl pH 7.5, 50 mM NaCl, 1 mM DTT, 4% glycerol, room temperature, 30 min; GST-TFs on glutathione beads, 16-mer random dsDNA library, 0.1% formaldehyde crosslink after washing; high values mean tight binding
Details in all cases: protein: recombinant; tags: N-terminal GST; dsDNA, one strand shown
ELK1 = biological target: T1, ELK1 (Homo sapiens, UniProt P19419 1-428)
T1 sequence: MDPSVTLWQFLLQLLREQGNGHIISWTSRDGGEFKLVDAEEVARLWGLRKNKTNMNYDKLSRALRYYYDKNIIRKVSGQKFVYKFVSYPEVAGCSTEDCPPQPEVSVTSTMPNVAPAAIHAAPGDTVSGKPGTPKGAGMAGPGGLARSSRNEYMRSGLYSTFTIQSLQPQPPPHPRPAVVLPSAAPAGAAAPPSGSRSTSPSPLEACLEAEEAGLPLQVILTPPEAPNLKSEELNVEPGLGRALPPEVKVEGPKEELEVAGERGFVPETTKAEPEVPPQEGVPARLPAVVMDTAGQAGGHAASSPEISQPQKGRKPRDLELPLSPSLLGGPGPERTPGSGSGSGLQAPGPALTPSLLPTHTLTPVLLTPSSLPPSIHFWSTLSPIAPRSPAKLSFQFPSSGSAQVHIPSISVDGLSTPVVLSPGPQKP
Outline: (§1)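 In yeast, human transcription factors were expressed with a GST fusion, then pulled down on glutathione beads and given DNA barcodes. Pooled with a tag-only sample, they were exposed to 200 nmole of a 16-mer random double-stranded DNA library (Tris/NaCl/DTT/glycerol buffer, room temperature, 30 min), washed, crosslinked with 0.1% formaldehyde, proximity-ligated using BsaI/T4 ligase for 1 h at 37 °C, PCR-amplified and read on an Illumina NextSeq500. Each hexamer's frequency of reads for a factor, divided by the matching frequency for the tag-only sample, gives the binding signal.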

SPI1 = SPI1 (Homo sapiens, UniProt P17947 1-270)
Outline: as §1

ELK3 = biological target: T2, ELK3 (Homo sapiens, UniProt P41970 1-407)
T2 sequence: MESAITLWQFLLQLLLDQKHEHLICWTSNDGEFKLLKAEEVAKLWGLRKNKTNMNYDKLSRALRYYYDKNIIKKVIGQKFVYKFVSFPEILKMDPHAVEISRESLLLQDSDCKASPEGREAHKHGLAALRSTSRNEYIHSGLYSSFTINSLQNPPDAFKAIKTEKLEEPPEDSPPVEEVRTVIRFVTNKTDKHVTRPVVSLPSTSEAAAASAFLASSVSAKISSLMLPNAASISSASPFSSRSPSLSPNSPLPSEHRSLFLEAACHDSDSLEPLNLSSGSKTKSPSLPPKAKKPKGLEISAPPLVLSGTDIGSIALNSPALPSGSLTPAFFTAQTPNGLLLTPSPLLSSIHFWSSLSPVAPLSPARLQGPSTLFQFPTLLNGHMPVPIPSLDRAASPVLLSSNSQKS
Outline: as §1

SPIC = biological target: T3, SPIC (Homo sapiens, UniProt Q8N5J4 1-248)
T3 sequence: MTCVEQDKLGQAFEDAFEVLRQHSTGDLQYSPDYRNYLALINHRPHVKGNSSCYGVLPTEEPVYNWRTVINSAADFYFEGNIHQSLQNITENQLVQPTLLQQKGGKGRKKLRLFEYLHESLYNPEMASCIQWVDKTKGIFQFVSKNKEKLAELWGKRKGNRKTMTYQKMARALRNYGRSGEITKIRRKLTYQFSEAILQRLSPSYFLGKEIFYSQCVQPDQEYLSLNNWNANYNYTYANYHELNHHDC
Outline: as §1

ELF4 = ELF4 (Homo sapiens, UniProt Q99607 1-663)
ELF4, sequence (Q99607 whole entry): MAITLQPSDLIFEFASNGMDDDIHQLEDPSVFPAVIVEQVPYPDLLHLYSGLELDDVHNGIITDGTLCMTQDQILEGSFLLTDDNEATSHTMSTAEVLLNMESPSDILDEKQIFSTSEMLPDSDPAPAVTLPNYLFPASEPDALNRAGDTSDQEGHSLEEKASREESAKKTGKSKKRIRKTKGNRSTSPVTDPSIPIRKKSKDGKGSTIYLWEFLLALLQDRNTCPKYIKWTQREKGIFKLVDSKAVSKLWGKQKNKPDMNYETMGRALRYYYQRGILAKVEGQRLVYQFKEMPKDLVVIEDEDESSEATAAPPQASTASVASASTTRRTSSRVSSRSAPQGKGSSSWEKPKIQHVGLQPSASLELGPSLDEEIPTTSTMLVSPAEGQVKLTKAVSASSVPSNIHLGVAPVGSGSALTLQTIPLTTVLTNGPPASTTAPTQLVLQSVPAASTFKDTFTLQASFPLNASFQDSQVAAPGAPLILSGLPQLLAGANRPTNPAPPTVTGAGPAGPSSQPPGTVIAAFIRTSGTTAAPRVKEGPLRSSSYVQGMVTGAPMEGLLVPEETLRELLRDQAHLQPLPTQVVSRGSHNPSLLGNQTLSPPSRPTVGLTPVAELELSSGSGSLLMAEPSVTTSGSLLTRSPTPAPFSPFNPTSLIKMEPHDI
Outline: as §1

ELF3 = biological target: T4, ELF3 (Homo sapiens, UniProt P78545 1-371)
T4 sequence: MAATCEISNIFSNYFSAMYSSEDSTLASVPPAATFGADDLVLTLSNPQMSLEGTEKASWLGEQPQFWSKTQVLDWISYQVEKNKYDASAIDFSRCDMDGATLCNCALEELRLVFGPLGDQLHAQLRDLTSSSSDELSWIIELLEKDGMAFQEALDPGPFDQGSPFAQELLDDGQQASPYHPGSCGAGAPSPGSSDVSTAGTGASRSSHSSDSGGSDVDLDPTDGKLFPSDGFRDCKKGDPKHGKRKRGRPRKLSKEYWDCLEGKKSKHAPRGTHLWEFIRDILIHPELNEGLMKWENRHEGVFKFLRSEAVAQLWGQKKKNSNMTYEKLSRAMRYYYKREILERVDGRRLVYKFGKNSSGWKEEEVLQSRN
Outline: as §1

ERG = biological target: T5, ERG (Homo sapiens, UniProt P11308 1-479)
T5 sequence: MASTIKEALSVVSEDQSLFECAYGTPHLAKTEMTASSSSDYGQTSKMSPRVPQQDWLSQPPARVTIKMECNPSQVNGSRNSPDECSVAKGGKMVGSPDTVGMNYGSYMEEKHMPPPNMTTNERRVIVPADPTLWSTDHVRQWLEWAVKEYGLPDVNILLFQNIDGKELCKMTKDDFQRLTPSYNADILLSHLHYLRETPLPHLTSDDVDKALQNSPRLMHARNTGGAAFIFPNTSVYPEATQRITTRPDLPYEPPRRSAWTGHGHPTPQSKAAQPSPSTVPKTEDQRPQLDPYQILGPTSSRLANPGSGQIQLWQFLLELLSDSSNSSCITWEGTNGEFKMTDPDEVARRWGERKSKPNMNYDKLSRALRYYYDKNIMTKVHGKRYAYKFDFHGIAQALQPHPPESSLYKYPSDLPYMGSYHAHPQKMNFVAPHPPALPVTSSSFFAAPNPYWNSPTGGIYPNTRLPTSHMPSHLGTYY
Outline: as §1

ELF1 = ELF1 (Homo sapiens, UniProt P32519 1-619)
ELF1, sequence (P32519 whole entry): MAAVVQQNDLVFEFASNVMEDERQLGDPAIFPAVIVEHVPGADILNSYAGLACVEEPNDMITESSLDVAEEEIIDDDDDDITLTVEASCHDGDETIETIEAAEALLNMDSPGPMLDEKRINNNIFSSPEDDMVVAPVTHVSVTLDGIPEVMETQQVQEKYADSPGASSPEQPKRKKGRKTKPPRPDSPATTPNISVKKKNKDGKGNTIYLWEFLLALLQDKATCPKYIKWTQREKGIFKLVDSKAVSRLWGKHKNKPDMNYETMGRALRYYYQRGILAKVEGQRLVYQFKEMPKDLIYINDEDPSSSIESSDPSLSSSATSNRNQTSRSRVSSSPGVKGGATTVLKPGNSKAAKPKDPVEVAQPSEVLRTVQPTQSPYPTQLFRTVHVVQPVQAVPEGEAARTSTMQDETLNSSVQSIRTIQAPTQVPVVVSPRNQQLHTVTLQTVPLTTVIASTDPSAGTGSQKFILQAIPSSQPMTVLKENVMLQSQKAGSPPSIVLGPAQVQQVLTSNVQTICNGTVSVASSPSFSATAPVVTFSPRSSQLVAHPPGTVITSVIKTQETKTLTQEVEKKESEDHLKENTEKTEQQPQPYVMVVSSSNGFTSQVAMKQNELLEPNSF
Outline: as §1

SPIB = SPIB (Homo sapiens, UniProt Q01892 1-262)
SPIB, sequence (Q01892 whole entry): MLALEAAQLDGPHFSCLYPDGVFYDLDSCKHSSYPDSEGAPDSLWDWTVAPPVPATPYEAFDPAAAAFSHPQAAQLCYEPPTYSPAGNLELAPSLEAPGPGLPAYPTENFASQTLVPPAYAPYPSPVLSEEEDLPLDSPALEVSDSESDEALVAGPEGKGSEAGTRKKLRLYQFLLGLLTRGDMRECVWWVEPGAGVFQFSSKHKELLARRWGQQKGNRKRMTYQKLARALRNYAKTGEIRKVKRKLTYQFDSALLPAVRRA
Outline: as §1

ELK4 = biological target: T6, ELK4 (Homo sapiens, UniProt P28324-2 1-405)
T6 sequence: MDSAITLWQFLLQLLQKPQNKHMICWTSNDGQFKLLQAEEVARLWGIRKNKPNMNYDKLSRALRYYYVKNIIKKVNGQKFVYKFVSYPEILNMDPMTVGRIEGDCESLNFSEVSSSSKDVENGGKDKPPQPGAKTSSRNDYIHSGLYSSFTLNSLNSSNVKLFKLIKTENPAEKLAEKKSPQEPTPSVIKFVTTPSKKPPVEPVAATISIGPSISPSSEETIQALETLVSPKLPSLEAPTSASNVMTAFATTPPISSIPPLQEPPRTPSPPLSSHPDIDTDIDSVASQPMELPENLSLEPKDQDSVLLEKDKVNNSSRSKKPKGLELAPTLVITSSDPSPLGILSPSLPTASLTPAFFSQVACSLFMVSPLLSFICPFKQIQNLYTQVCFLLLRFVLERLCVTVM
Outline: as §1

ETV2 = biological target: T7, ETV2 (Homo sapiens, UniProt O00321 1-342)
T7 sequence: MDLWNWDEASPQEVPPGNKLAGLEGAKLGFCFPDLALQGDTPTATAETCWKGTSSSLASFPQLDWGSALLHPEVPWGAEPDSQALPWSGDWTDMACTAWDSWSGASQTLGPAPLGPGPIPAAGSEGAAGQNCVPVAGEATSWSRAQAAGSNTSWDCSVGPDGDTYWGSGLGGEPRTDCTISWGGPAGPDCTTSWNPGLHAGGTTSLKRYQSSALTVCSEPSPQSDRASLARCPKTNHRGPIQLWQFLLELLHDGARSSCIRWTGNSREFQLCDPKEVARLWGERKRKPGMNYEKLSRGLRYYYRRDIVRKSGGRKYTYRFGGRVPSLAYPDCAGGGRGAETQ
Outline: as §1

ETV3L = biological target: T8, ETV3L (Homo sapiens, UniProt Q6ZN32 1-361)
T8 sequence: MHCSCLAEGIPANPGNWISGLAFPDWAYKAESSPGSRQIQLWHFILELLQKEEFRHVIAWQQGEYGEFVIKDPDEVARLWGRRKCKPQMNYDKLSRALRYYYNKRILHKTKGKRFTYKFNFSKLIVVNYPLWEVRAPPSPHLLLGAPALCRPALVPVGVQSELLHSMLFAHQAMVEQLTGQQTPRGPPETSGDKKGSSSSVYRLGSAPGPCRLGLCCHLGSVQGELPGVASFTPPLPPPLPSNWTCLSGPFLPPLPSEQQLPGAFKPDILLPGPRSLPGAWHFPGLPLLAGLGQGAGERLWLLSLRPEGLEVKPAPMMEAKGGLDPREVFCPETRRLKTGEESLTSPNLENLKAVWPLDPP
Outline: as §1

ETV3 = biological target: T9, ETV3 (Homo sapiens, UniProt P41162-2 1-143)
T9 sequence: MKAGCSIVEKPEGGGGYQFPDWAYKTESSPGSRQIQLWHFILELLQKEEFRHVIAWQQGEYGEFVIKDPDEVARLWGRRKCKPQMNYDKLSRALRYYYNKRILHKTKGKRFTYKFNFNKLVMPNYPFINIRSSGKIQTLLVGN
Outline: as §1

With ACATGA the binding signal (ELK1) was 1.01 fold enrichment (6-mer frequency, TF over GST control), the binding signal (SPI1) was 1.01 fold enrichment (6-mer frequency, TF over GST control) and the binding signal (ELK3) was 1.07 fold enrichment (6-mer frequency, TF over GST control). For the same sequence, the binding signal (SPIC) was 1.02 fold enrichment (6-mer frequency, TF over GST control), the binding signal (ELF4) was 1.04 fold enrichment (6-mer frequency, TF over GST control) and the binding signal (ELF3) was 1.03 fold enrichment (6-mer frequency, TF over GST control).

In the case of TCAGAC, the binding signal (SPIC) is reported as 1.11 fold enrichment (6-mer frequency, TF over GST control).

For AGCAGA, the binding signal (SPIC) was 1.04 fold enrichment (6-mer frequency, TF over GST control).

For GCCCTG, the binding signal (ELK1) was 1.12 fold enrichment (6-mer frequency, TF over GST control), the binding signal (ERG) was 1 fold enrichment (6-mer frequency, TF over GST control) and the binding signal (ELF1) was 1.06 fold enrichment (6-mer frequency, TF over GST control). For the same sequence, the binding signal (SPIB) was 1.07 fold enrichment (6-mer frequency, TF over GST control), the binding signal (SPIC) was 1.11 fold enrichment (6-mer frequency, TF over GST control) and the binding signal (ELK4) was 1.04 fold enrichment (6-mer frequency, TF over GST control). For the same sequence, the binding signal (ETV2) was 1 fold enrichment (6-mer frequency, TF over GST control), the binding signal (ETV3L) was 1.08 fold enrichment (6-mer frequency, TF over GST control) and the binding signal (ETV3) was 1.04 fold enrichment (6-mer frequency, TF over GST control).
